Screening results as filed in PubChem BioAssay.
Rows were chosen to be rich in hits. Some 2.4% of all compounds tested hit in one or more screens of this group.
FEN1 inh – qHTS Assay for the Inhibitors of Human Flap endonuclease 1 (FEN1) | P39748 | Recombinant FEN1 flap cleavage, fluorescence, 15 min | Potency, µM (series often up to 114 µM), without a hit: at the top dose activity change, negative = inhibition, hits mostly inhibitors | actives 0.35% (n = 390,000); further: on the % scale 0 is the no-effect control and ±100 the full control effect; nearly all actives have a fitted effect of over 65% in size
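Concentration–response screening of FEN1 (10 nM): 15 min compound preincubation at room temperature, reaction started with 50 nM substrate and read at 0 and 15 min. Corrected, normalized data were fitted by a four-parameter Hill equation.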
Pol beta inh – qHTS Assay for Inhibitors of DNA Polymerase Beta; P06746; Pol beta primer extension/strand displacement, fluorescence kinetic; Potency, µM (titrated, usually from 114 µM), inactives show at the highest dose activity change, negative = inhibition, hits mostly inhibitors; actives 1.3% (n = 340,000); AID 485314, 2010; further: on the % scale 0 is the no-effect control and ±100 the full control effect
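Kinetic readout of DNA synthesis with strand displacement by Pol beta. Compound and 10 nM enzyme sit 15 min at room temperature; 50 nM substrate starts the reaction, read immediately and at 10 min.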
Pol eta inh – qHTS for Inhibitors of Polymerase Eta; recombinant Pol eta, fluorescent DNA replication assay; Potency, µM (highest dose often 114 µM), for inactives: at the highest dose activity change, negative = inhibition, hits mostly inhibitors; actives 1.2% (n = 390,000); further: on the % scale 0 is the no-effect control and ±100 the full control effect
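Pol eta (10 nM) was preincubated with compounds for 15 min at room temperature, after which fluorescent replication substrate (50 nM final) was added to start the reaction. Fluorescence was read kinetically at 0 and 10 min.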
Pol kappa inh – qHTS for Inhibitors of Polymerase Kappa; Potency, µM (top dose mostly 107 µM), without a hit: at the top dose activity, negative = inhibition, actives largely listed as inhibitors; DNA polymerase kappa (Homo sapiens), Q9UBT6; AID 588579, 2011; purified Pol kappa, fluorescent DNA synthesis assay, 10 min; actives 0.53% (n = 400,000); further: on the % scale 0 is the no-effect control and ±100 the full control effect
Target sequence (Q9UBT6 whole entry, looked up): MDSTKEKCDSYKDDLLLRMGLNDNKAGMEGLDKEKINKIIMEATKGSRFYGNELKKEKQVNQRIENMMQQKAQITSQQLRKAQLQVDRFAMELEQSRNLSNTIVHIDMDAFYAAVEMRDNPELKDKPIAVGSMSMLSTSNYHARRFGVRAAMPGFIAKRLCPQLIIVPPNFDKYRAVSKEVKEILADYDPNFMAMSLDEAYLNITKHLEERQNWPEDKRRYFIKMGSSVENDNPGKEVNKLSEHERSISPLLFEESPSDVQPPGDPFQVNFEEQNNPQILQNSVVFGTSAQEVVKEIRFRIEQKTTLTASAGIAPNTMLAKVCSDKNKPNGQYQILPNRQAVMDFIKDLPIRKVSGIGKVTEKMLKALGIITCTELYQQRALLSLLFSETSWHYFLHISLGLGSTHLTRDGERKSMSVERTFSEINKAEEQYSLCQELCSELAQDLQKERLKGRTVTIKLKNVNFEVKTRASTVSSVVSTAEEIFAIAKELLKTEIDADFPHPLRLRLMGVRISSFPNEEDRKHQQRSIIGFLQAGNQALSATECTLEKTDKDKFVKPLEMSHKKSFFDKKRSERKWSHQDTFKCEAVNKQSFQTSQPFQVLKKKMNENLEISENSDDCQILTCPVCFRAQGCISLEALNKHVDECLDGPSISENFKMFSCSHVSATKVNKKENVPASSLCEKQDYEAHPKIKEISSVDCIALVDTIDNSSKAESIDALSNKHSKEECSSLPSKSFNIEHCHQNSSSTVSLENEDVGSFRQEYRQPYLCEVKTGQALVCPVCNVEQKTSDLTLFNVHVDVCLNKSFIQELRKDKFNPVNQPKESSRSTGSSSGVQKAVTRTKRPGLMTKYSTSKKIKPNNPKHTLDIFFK
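Pol kappa 10 nM + cpd, 15 min RT; start w/ substrate 50 nM final; fluorescence kinetic read, 0 and 10 min. Neg ctrl: buffer, no enzyme.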
WRN inhibitor – qHTS for Inhibitors of WRN Helicase; Bifunctional 3'-5' exonuclease/ATP-dependent helicase WRN (Homo sapiens), Q14191; WRN helicase unwinding, fluorescent forked duplex, kinetic; Potency, µM (titrated, usually from 114 µM), inactives show at the top dose activity change, negative = inhibition, usual class: inhibitors; actives 0.46% (n = 360,000); further: on the % scale 0 is the no-effect control and ±100 the full control effect; nearly all actives have a fitted effect of over 55% in size
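Kinetic red-fluorescence monitoring (525/598 nm) tracks WRN helicase activity after 100 nM fluorophore-quencher forked duplex and 2 mM ATP are added to 20 nM enzyme pretreated 15 min at room temperature with compound.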
POLI inh – qHTS for Inhibitors of Polymerase Iota. AID 588590, 2011. Pol iota fluorescent replication assay, 10 min. actives 1% (n = 390,000). Potency, µM (highest dose often 115 µM), inactives show at the top dose activity, negative = inhibition, hits mostly inhibitors. DNA polymerase iota (Homo sapiens), Q9UNA4
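Fluorescent replication assay read twice, at 0 min and 10 min after adding 50 nM (final) substrate. Enzyme (10 nM) and compounds were first incubated 15 min at room temperature; enzyme-free buffer wells were negative controls.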
Active calls of the source: *; u = inconclusive; x = no result given; [ ] = dose if it differs, or a comment. The call rests on the fitted dose curve; in most records, active means well fitted curve in the direction sought with a large enough effect; inconclusive means small, poorly fitted or top-dose-only effect, or another doubt; inactive means no such curve, though single readings can be large; an effect the other way counts as inactive or inconclusive. Potency means the concentration at half of the fitted maximal effect.

SMILES	FEN1 inh	Pol beta inh	Pol eta inh	Pol kappa inh	WRN inhibitor	POLI inh
CCN1C(=O)S/C(=C/c2c(OCc3ccc(C(=O)O)cc3)ccc3ccccc23)C1=O	-9.8%	50.1µM*	-13.5%	-6.3%	-17.5%	-1.9%
Cc1ccc2nc(-c3ccc(N4C(=NC(=O)CCC(=O)O)SC5CS(=O)(=O)CC54)cc3)sc2c1 (stereo not given)	-11.8%	u	3.55µM*	u	u	u
Cc1cnc(C(=O)OCC(=O)Nc2ncc(Cl)cc2Cl)cn1	3.4%	x	50.1µM*	-18.5%	-1.0%[11.6 µM]	u
O=S1(=O)Nc2c(ccc3cccnc23)-c2ccccc21	7.3%	18.5%	2.6%	-8.7%	-13.2%	u
CC(C)C[C@H](NC(=O)[C@H](CCCCN)NC(=O)[C@H](CCCNC(=N)N)NC(=O)[C@H](C)NC(=O)[C@H](CO)NC(=O)[C@H](CCCCN)NC(=O)[C@H](CCCNC(=N)N)NC(=O)[C@H](C)NC(=O)CNC(=O)[C@@H](NC(=O)[C@H](Cc1ccccc1)NC(=O)CNC(=O)CNC(=O)[C@@H](N)Cc1ccccc1)[C@H](C)O)C(=O)N[C@@H](C)C(=O)N[C@@H](CC(N)=O)C(=O)N[C@@H](CCC(N)=O)C(=O)O	x	x	x	2.7%[19.4 µM]	x	x
N#C/C(=C/c1ccc(N2CCOCC2)o1)c1nc2ccccc2[nH]1	u	u	u	-20.2%	56.2µM*	7.5%
Cc1ccccc1Nc1c(-c2ccc(Cl)s2)nc2c(C)cccn12	-6.1%	11.2µM*	-15.5%	-23.8%	x	-38.8%
COc1cc(C(c2c(C)[nH][nH]c2=O)c2c(C)[nH][nH]c2=O)ccc1OC(C)C	-16.5%	6.1%	-4.8%	-13.0%	-20.0%	-2.2%
O=C1C(C=Nc2ccccc2)=C(O)c2ccccc21	3.2%	40.9%	10.2%	0.1%	-0.9%	19.5%
Nc1nc(-c2cc(O)ccc2[N+](=O)[O-])cc(-c2ccccc2)c1[N+](=O)[O-]	u	-9.2%	89.1µM*	-4.5%	-13.4%[11.6 µM]	u
Cc1ccc(S(=O)(=O)N2CCN(c3ccnc(-c4cccs4)n3)CC2)cc1	-8.4%	x	x	-10.3%	x	5.9%
COc1ccc(C2Nc3ccc(NC(C)=O)cc3C(=O)N2Cc2cccc(Cl)c2)cc1COc1ccc(NC(C)=O)cc1 (stereo not given)	-21.9%	x	x	-6.0%	x	25.9%
N#Cc1ccc2c(c1)C[C@]1(c3ccsc3)Oc3c(c(=O)oc4ccc(F)cc34)C2O1	x	11.2µM*	x	x	x	x
COc1cc(CCC(=O)OCC(=O)Nc2ncc(Cl)cc2Cl)cc(OC)c1OC	6.6%	79.4µM*	11.2µM*	-25.8%	-12.7%[57.1 µM]	u
C=CCCN(C(C)C(=O)OC)S(=O)(=O)c1ccccc1Br (stereo not given)	9.9%	x	x	8.5%	x	24.5%
O=C(NCCc1ccccc1)c1cnc2sc(N3CCCCCC3)nn2c1=O	-4.7%	13.4%	-16.8%	0.4%	x	1.1%
CCN(CC)CCOc1ccc(Br)cc1	-4.7%	3.8%	-0.9%	-10.0%	-4.0%	18.2%
C=CCn1c(SCC(=O)c2ccc(CNC(C)=O)o2)nc2ccccc2c1=O	-11.6%	u	u	u	-33.6%	15.8µM*
CC(C)(C)N/N=C/c1cc(Cl)cc([N+](=O)[O-])c1O	-9.2%	35.5µM*	u	-8.6%	-16.9%	-1.4%
COc1ccc(CCNC(=O)c2cc3c(=O)n4ccccc4nc3n(C3CCCCC3)c2=N)cc1OC	u	25.1µM*	-23.4%	-6.8%	6.1%	-13.8%
Nn1cnnc1N/N=C/c1ccc(Cl)c([N+](=O)[O-])c1	u	u	-10.3%	-6.5%	-7.4%[57.1 µM]	3.16µM*
O=C(O)c1cnn2c1C(=O)N(Cc1cccs1)CC2	-2.7%	20µM*	31.6µM*	7.0%	-3.5%	9.2%
O=S(=O)(c1ccccc1)c1nnn2c1nc(NC1CCCCC1)c1sccc12	-8.0%	11.5%	-2.4%	-3.3%	x	5.2%
O=C(Nc1nnc(SCc2ccc(F)cc2)s1)c1ccc2ncsc2c1	u	2.5%	-6.1%	1.0%	-4.4%[11.6 µM]	3.16µM*
CC(=O)C(=Cc1ccc(-c2ccccc2)cc1)C(=O)c1ccccc1	x	x	x	x	-8.2%	x
SMILES	FEN1 inh	Pol beta inh	Pol eta inh	Pol kappa inh	WRN inhibitor	POLI inh
COc1ccc(NC(=O)c2c(NC(=O)C(F)(F)F)sc3c2CCCCC3)cc1	-5.6%	u	-20.9%	-27.5%	x	u
CCCC[C@]12Cc3cc(C#N)ccc3C(O1)c1c(c3cc(F)ccc3oc1=O)O2	x	1.0%[22.9 µM]	x	x	x	x
NC(C(=O)O)C(CC(=O)O)c1ccc(Cl)cc1 (stereo not given)	x	x	x	3.2%[19.4 µM]	x	x
Cc1ccc(F)cc1-c1ccc(C(=O)N=C(N)N)o1	x	x	x	15.0%[60.1 µM]	x	x
Cc1oc(-c2ccc(Cl)cc2)cc1-c1nn2c(-c3ccco3)nnc2s1	x	20µM*	x	x	x	x
O=C(NC1CCCC1)c1ccc(COCC(F)(F)C(F)F)o1	0.2%	29.2%	-8.9%	-6.4%	-0.3%	0.7%[58.9 µM]
Cc1cc(C(=O)O)ccc1-n1c(C)cc(/C=C2\SC(=O)NC2=O)c1C	11.7%	u	50.1µM*	-27.0%	-6.1%[11.6 µM]	u
CSCC(=O)N1CCC(n2nccc2NC(=O)c2ccc3c(c2)OCO3)CC1	-10.6%	10.9%	-18.6%	79.4µM*	1.0%	u
C=CCn1c(SCC(C)=O)nc2scc(-c3ccco3)c2c1=O	u	10µM*	39.8µM*	u	u	u
Cc1cccc(NC(=O)CNC(=O)CSc2ncccn2)c1C	4.1%	x	-18.9%	-8.9%	1.8%	17.8%
